# Source: PubChem BioAssay (NCATS)
# Records with an inconclusive call do not appear. Unmarked numbers belong to inactive results. The call rests on the fitted dose curve; in most records, active means well fitted cell-killing curve with a large enough effect; inconclusive means small, poorly fitted or top-dose-only effect; inactive means flat fitted curve, though single readings scatter.
# Test: Vero cells viability qHTS for Zika virus inhibitors (AID 1347167)
# Details: cytotoxicity counter-screen (Zika); series mostly up to 45.9 µM; activity change, negative = cytotoxicity: at the top concentration
# Summary of the method: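 Compounds were tested in concentration series on cells grown in DMEM containing 4% FBS. After 24 to 48 hours, cellular ATP was measured by luminescence with CellTiter Glo.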
# On the % scale 0 is the no-effect control and ±100 the full control effect.
row,Compound,"activity change, negative = cytotoxicity"
1,CN(Cc1cnc2nc(N)nc(N)c2n1)c1ccc(C(=O)N[C@@H](CCC(=O)O)C(=O)O)cc1,-0.366%
2,COc1cc2nc(N3CCN(C(=O)c4ccco4)CC3)nc(N)c2cc1OC,-2.47% [at 26.9 µM]
3,CCOC(=O)Nc1ccc(NCc2ccc(F)cc2)nc1N,-7.69%
4,C[C@H]1c2cccc(O)c2C(O)=C2C(=O)[C@]3(O)C(O)=C(C(N)=O)C(=O)[C@@H](N(C)C)[C@@H]3[C@@H](O)[C@@H]21,-4.45%
5,Cn1ccc2cc3c(cc21)CCN3C(=O)Nc1cccnc1,-1.28%
6,Cc1ccccc1N1C(=O)c2cc(S(N)(=O)=O)c(Cl)cc2NC1C (configuration not stated),-2.59%
7,Cc1cnc(C(=O)NCCc2ccc(S(=O)(=O)NC(=O)NC3CCCCC3)cc2)cn1,-0.829%
